Bioassay records: PubChem BioAssay, The Scripps Research Institute Molecular Screening Center
hcDAF-12 act = activates DAF-12 receptor from parasite H. contortus. HEK293 hcDAF-12 lit1-tk-luc reporter, luminescence; 0% DMSO, 100% Δ7-dafachronic acid. activation, % at 6.8 µM. 370,000 compounds, 1.4% hits;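 active = activation above the mean of all tested compounds plus 3 SD, cut at about 5.5% in these data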
DAX1 inh-1 = inhibitors of human orphan nuclear receptor DAX1 (NR0B1); P51843; HEK293 Gal4-DAX1 luciferase reporter, luminescence; inhibition, % at 6.75 µM; 340,000 compounds, 0.99% hits;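 active = inhibition above the mean over all tested compounds plus 3 SD, cut at about 4.2% in these data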;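 note: inhibition shows as a rise in luminescence from relieved DAX1 repression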
Target sequence (P51843 207-470 limits assumed): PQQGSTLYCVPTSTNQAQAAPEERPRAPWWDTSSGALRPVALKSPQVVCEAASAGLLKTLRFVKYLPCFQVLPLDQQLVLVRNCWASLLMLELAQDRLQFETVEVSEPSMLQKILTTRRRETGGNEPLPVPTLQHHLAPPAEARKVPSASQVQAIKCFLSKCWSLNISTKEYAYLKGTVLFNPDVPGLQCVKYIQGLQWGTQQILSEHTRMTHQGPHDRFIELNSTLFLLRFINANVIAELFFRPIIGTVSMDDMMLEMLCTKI
ssDAF-12 act = activates DAF-12 receptor from parasite S. stercoralis; HEK293 ssDAF-12/GRIP1 lit1-tk-luc reporter, luminescence; % of 3 µM dafachronic acid response; activation, % at 6.8 µM; 370,000 compounds, 1% hits;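 active = activation above the mean over all tested compounds plus 3 SD, cut at about 0.9% in these data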
hgDAF12 agonist = agonists of H. glycines DAF-12 nuclear receptor; HEK293 GAL4-hgDAF12 UAS-luciferase reporter, agonist luminescence; normalized to butyrate control; activation, % at 6.8 µM; 370,000 compounds, 1.8% hits; AID 687014;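 active = activation above a cutoff set at the mean of all screened compounds plus 3 SD, cut at about 10% in these data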
DAX1 inh-2 = inhibitors of DAX1 repression of SF-1 activated StAR promoter | 370,000 compounds, 1.1% hits | HEK293T StAR-luciferase reporter, SF-1/DAX-1 repression relief | inhibition, % at 6.8 µM;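 active = inhibition above the mean over all tested compounds plus 3 SD, cut at about 3.6% in these data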;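 note: higher inhibition means more luminescence from relief of DAX-1 repression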
Each line names hits and unclear results; the compound was inactive in the other large screens. Sampled rows, rich in hits. Any-hit rate of the full collection: about 4.1%.

O=C1c2[nH]c3ccccc3c2CC1N1C(=O)c2ccccc2C1=O (centres undefined)	none
CC(C)N(CCn1cnc2c([nH]c3ccccc32)c1=O)C(C)C	hcDAF-12 act 6.1
COC(=O)c1ccc(-c2ccc3c(c2)[C@]2(CCC[C@@H](OCc4ccccc4)[C@@H]2NC(=O)CCc2ccccc2)C(=O)N3Cc2ccccc2)cc1	none (no result: DAX1 inh-1)
O=C(N/N=C/c1ccc(O)cc1)c1csc2c1CCCC2	hgDAF12 agonist 10.5
Cc1ccccc1-c1nc2cc(NC(=O)C3CC3)ccc2o1	hgDAF12 agonist 11
Cc1nc2nc(-c3ccccc3)nn2c(C)c1Cl	hcDAF-12 act 5.6, ssDAF-12 act 0.9
CCCCCCCCN1C(=O)[C@H](CC(=O)N2CCN(C(=O)c3ccco3)CC2)C[C@@]2(C(=O)OCC)CCCC=C12	none (no result: DAX1 inh-1)
Cc1nn2c(-c3ccncc3)ccnc2c1Cl	hgDAF12 agonist 11.7
Cc1ccc(-c2nc3ccccc3o2)cc1NC(=O)c1ccc2c(c1)OCO2	ssDAF-12 act 2.0, hgDAF12 agonist 11, DAX1 inh-2 3.6
Clc1ccc(NCc2cccnc2)cc1	none
CC(C)C(=O)Nc1cccc(NC(=O)c2cccc([N+](=O)[O-])c2)c1	DAX1 inh-1 5.5
S=C(Nc1ccccc1)Nc1ccccc1-n1cccc1	hcDAF-12 act 5.7 (no result: DAX1 inh-1)
Cc1[nH]c2ccccc2c1C(=O)c1cc(Cc2ccccc2)sc1N	none (no result: DAX1 inh-1)
Cc1cc(C)n2ncc(/C(N)=N/OC(=O)Nc3ccc(Cl)cc3)c2n1	none (no result: DAX1 inh-1)
O=C(/C=C\c1ccco1)NC(=S)Nc1ccccc1O	none
COC(=O)c1ccc(NC(=S)Nc2ccc(O)cc2)cc1	none
CC(Sc1ccccn1)C(=O)NC1CCCC1 (centres undefined)	DAX1 inh-2 4.4
CCc1nc2ccccc2c(=O)n1NC(=O)c1c(O)c2ccccc2[nH]c1=O	DAX1 inh-1 4.9
Cc1n[nH]c(=S)n1/N=C/c1ccc(OCc2ccc(Cl)cc2)cc1	hgDAF12 agonist 13
CCCC[C@H]1C2CC(OC(=O)Nc3cccc(C#N)c3)C(C2)[C@H]2CCCCN21 (some centres undefined)	none (no result: DAX1 inh-1)
O=C(O)CNc1nc(-c2ccccc2)nc2c1oc1ccccc12	none
Cc1ccccc1CN1CCN(C(=O)[C@H]2O[C@@H](n3cnc(C(N)=O)n3)[C@H](O)[C@@H]2O)CC1	none (no result: DAX1 inh-1)
C=CCn1c(Cc2cccs2)nnc1SCC(=O)Nc1ccc2c(c1)OCO2	none (no result: DAX1 inh-1)
CC(C)(C)C(=O)Cn1ncc(N2CCCC2)c(Br)c1=O	none
O=C(c1ccccc1)N(CCCn1ccnc1)C(c1ccccc1)c1nc2ccccc2[nH]1 (centres undefined)	DAX1 inh-2 3.6 (no result: DAX1 inh-1)
CC(C)Oc1cccc(C(=O)NC(=S)Nc2ccccc2)c1	hgDAF12 agonist 12
O=C(C1=C(O)C(=O)N(CC2CCCO2)C1c1ccc(Cl)cc1)c1ccco1 (centres undefined)	none
Cc1cccc(C)c1NC(=O)COC(=O)C1C2CC3OC(=O)C1C3C2 (centres undefined)	DAX1 inh-1 5.2
Nc1nonc1-n1nnc(C(=O)N/N=C/c2cccc(F)c2)c1CN1CCCCCC1	DAX1 inh-1 4.7
CCN(CC)C(=O)C1=C(C)N(Cc2ccccc2)C(=O)C(CC(=O)NCc2cccc3ccccc23)C1 (centres undefined)	none
O=C(Nc1nnc([C@H]2C[C@H](O)[C@@H](CO)O2)s1)c1cccc(OC(F)(F)F)c1	none (no result: DAX1 inh-1)
O=C(NCC(c1ccco1)N1CCCC1)c1cc2ccccc2s1 (centres undefined)	ssDAF-12 act 0.9
O=c1c2ccccc2nnn1COc1ccc(Cl)cc1Br	none
N/C(=N\OC(=O)c1ccc(Cl)c(Cl)c1)c1ccccn1	hgDAF12 agonist 11, DAX1 inh-2 4.2
O=S1(=O)c2ccc(N3CCC[C@@H]3CO)cc2O[C@@H]2CCN1C2	none (no result: DAX1 inh-1)
Cc1ccc2nc(-c3ccc(NC(=O)CSc4nnc(-c5ccccc5)n4Cc4ccco4)cc3)sc2c1	hgDAF12 agonist 11.7 (no result: DAX1 inh-1)
O=C(NCc1cccnc1)c1ccc(NC(=O)c2ccco2)cc1	none
Cc1c(Cl)cccc1NC(CC(=O)c1ccccc1)C(=O)OCC(=O)c1cccs1 (centres undefined)	none
O=C(O)C1(Nc2ccc(Br)cc2)CCCC1	none
CCOc1ccccc1NC(=O)C(NCC1(N2CCCCC2)CCCCC1)c1ccccc1 (centres undefined)	DAX1 inh-1 4.4
O=C1C(Cl)=C(Nc2ccccc2O)C(=O)N1c1ccccc1	none
Cc1cccc(Cc2nnc(CCC(=O)N3CCCCC3c3nccs3)o2)c1 (centres undefined)	none
CCOC(=O)[C@]12CCCC=C1N(CCc1ccc(OC)c(OC)c1)C(=O)[C@H](CC(=O)N1CCCCC1)C2	none (no result: DAX1 inh-1)
COc1cccc(-c2ccccc2C2=CC(=O)CC(C)(C)C2=O)c1	none
CCCNc1ncccc1C(N)=O	none
O=C(O)CCC(=O)Nc1ccccc1C(=O)N1CCN(c2ccc(Cl)cc2)CC1	DAX1 inh-1 6.8
O=C(OCC(=O)N1CCC(Cc2ccccc2)CC1)c1cc(Cl)ccc1O	DAX1 inh-2 3.9
COc1ccc2cc(-c3cc(C(=O)OCC(=O)NC4CCS(=O)(=O)C4)c4ccccc4n3)ccc2c1 (centres undefined)	hgDAF12 agonist 15.4, DAX1 inh-2 4.4
CN(C)c1ccc(-c2ccnc3c2CC(C)(C(=O)NCc2cccc(Cl)c2)O3)cc1 (centres undefined)	none (no result: DAX1 inh-1)
Cn1c(-c2ccccc2Br)n[nH]c1=S	hcDAF-12 act 5.6
O=C(Nc1ccc(Cl)cc1)Nc1cccc(C(=O)O)c1	hgDAF12 agonist 12 (no result: DAX1 inh-1)
Oc1ccc(-c2nc3ccccn3c2NCc2ccco2)cc1	DAX1 inh-1 4.3
CS(=O)(=O)N1CCN(Cc2cc(=O)n3ccsc3n2)CC1	DAX1 inh-1 5.2
O=C(Cn1cnc2ccccc21)N/N=C/c1ccccc1	none
CCOC(=O)c1[nH]c2ccccc2c1NC(=S)Nc1cccc(C)c1	hcDAF-12 act 5.8
CCN1CCC(NC(=O)Nc2cc(Cl)ccc2OC)CC1	none
CN1CCN(CCCNc2nc3ccccc3c3nc(-c4ccccc4)nn23)CC1	none
CN(C)c1cccc(/C=C2\CC3(OC(=O)c4ccc(Cl)cc4)CCCN2C3)c1 (centres undefined)	none (no result: DAX1 inh-1)
COCCN(C(=O)COC(=O)/C=C/c1cccc(OC)c1)c1c(N)n(CC(C)C)c(=O)[nH]c1=O	none
COC(=O)[C@H](C(C)C)N(CCCc1cn(Cc2ccccc2)nn1)S(=O)(=O)c1ccccc1Br	none (no result: DAX1 inh-1)
O=C(CN1C(=O)NC2(CCCCCCC2)C1=O)NCc1ccccc1	none
